Results on two sequences are retold here after PMC7862700, “An all-to-all approach to the identification of sequence-specific readers for epigenetic DNA modifications on cytosine”.

Holding throughout (assay): DAPPL (digital affinity profiling via proximity ligation, sequencing); 10 mM Tris-HCl pH 7.5, 50 mM NaCl, 1 mM DTT, 4% glycerol, room temperature, 30 min; GST-TFs on glutathione beads, 16-mer random dsDNA library, 0.1% formaldehyde crosslink after washing; high values mean tight binding
What all share (conditions): protein: recombinant; tags: N-terminal GST; dsDNA, one strand shown

One assay concerns the target T1, FLI1 (Homo sapiens, UniProt Q01543 1-452).
T1 sequence: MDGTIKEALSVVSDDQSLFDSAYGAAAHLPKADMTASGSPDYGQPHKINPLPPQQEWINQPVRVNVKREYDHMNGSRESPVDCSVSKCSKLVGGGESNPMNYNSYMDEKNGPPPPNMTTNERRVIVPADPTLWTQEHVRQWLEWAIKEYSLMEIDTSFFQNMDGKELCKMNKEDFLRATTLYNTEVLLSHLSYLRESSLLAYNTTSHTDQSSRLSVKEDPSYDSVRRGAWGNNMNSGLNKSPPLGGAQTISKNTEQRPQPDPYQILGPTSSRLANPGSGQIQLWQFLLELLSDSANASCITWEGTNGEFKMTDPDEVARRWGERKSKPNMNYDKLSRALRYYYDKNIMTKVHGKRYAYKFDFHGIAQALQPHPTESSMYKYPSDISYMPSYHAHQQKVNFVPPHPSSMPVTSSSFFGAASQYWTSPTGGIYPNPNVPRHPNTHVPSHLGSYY
The gist of the method: (§1)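 Human transcription factors fused to GST were expressed in yeast, captured on glutathione beads, given DNA barcodes and pooled with a GST-only negative control. Pools were incubated with 200 nmole of a 16-mer random double-stranded DNA library in Tris/NaCl/DTT/glycerol buffer at room temperature for 30 min. They were then washed, crosslinked with 0.1% formaldehyde, proximity-ligated (BsaI/T4 ligase, 1 h, 37 °C), PCR-amplified and sequenced on an Illumina NextSeq500. Binding signal is each 6-mer's read frequency for a factor divided by its frequency for the GST control.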

A further assay concerns the target T2, SPIC (Homo sapiens, UniProt Q8N5J4 1-248).
T2 sequence: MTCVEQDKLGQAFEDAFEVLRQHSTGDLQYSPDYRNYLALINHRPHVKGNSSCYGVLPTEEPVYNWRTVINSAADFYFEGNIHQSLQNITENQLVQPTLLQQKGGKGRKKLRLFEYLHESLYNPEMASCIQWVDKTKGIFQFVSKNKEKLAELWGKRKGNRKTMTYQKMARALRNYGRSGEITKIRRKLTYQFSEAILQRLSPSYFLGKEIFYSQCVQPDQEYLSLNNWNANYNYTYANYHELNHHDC
In outline:
as §1

The target of a further assay is T3, ETV2 (Homo sapiens, UniProt O00321 1-342).
T3 sequence: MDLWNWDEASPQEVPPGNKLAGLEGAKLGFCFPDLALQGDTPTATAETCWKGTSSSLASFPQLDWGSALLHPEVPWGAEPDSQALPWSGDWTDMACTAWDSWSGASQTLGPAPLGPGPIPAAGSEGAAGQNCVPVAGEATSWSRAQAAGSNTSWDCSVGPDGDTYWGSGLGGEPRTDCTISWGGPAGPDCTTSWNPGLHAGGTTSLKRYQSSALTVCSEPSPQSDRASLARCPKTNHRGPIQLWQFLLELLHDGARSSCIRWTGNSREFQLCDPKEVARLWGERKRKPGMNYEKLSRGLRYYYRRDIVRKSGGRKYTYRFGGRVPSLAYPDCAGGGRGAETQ
The gist of the method:
as §1

The next assay has as its target T4, ETV3L (Homo sapiens, UniProt Q6ZN32 1-361).
T4 sequence: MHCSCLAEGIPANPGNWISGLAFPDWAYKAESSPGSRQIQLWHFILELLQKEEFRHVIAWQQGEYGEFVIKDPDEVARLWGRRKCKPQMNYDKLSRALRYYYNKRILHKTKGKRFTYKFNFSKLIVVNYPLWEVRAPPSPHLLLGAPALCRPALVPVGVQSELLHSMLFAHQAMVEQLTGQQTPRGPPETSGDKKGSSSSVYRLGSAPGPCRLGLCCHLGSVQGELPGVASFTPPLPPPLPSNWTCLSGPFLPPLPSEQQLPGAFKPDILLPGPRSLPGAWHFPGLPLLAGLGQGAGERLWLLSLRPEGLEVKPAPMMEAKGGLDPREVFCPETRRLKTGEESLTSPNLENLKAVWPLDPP
In outline: as §1

The target of another assay is T5, ETV7 (Homo sapiens, UniProt Q9Y603 1-341).
T5 sequence: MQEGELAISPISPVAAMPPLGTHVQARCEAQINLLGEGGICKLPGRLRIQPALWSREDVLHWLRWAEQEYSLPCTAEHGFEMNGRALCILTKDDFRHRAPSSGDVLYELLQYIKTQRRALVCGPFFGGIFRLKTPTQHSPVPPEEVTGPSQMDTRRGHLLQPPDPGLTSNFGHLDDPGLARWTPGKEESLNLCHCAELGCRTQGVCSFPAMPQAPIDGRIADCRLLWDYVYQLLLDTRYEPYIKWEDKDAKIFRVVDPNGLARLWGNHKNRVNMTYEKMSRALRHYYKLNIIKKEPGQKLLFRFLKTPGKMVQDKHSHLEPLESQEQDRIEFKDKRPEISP
In outline:
as §1

The target of the next assay is T6, ELK1 (Homo sapiens, UniProt P19419 1-428).
T6 sequence: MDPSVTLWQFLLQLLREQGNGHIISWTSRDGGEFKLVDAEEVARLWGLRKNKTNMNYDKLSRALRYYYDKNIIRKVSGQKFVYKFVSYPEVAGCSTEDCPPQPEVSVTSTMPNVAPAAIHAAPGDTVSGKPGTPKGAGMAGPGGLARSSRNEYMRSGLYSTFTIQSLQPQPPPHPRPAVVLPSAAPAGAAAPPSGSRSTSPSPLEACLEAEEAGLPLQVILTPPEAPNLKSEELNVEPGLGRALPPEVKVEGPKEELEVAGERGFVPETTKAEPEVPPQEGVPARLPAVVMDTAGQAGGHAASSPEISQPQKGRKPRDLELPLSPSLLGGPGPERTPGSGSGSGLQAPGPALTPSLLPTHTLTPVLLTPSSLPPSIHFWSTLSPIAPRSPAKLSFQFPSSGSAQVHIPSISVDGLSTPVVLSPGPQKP
The gist of the method:
as §1

A further assay deals with T7, GABPA (Homo sapiens, UniProt Q06546 1-454).
T7 sequence: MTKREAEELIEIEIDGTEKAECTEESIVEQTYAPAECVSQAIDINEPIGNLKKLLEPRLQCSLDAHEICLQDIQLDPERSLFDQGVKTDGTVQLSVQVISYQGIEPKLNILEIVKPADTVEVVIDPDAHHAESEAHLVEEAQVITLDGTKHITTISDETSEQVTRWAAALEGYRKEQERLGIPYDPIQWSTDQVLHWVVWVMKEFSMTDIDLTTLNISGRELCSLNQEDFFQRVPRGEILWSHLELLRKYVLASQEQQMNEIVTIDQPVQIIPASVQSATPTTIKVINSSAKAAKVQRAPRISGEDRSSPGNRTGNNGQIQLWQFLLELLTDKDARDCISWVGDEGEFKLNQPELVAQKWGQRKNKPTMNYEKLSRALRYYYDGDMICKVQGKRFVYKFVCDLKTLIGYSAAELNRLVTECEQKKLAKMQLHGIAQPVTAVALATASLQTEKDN
In outline: as §1

The target in another assay is ELF1 (Homo sapiens, UniProt P32519 1-619). In outline:
as §1

Another assay has as its target T8, EHF (Homo sapiens, UniProt Q9NZC4 1-300).
T8 sequence: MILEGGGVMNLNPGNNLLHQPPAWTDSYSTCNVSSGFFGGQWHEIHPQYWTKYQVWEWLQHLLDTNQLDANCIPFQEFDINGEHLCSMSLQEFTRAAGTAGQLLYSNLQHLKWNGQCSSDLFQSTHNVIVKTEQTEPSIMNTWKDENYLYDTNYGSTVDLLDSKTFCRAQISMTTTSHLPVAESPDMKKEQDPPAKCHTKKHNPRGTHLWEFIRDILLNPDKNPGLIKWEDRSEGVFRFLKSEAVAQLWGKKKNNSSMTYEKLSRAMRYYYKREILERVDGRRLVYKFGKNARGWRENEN
The gist of the method:
as §1

Another assay addresses T9, ELK3 (Homo sapiens, UniProt P41970 1-407).
T9 sequence: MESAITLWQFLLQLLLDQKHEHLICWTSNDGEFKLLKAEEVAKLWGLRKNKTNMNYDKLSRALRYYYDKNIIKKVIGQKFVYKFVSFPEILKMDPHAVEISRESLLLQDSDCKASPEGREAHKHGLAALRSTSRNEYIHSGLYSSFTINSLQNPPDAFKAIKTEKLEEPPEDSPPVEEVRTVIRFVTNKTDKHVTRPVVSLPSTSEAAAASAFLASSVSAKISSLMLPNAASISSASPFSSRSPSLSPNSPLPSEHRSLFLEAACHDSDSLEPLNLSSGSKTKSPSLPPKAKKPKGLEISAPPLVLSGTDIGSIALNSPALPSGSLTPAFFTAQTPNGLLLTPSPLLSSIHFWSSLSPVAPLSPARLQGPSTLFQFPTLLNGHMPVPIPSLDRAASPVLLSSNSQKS
In outline:
as §1

The next assay deals with ELF4 (Homo sapiens, UniProt Q99607 1-663). The gist of the method:
as §1

The next assay deals with T10, ELK4 (Homo sapiens, UniProt P28324-2 1-405).
T10 sequence: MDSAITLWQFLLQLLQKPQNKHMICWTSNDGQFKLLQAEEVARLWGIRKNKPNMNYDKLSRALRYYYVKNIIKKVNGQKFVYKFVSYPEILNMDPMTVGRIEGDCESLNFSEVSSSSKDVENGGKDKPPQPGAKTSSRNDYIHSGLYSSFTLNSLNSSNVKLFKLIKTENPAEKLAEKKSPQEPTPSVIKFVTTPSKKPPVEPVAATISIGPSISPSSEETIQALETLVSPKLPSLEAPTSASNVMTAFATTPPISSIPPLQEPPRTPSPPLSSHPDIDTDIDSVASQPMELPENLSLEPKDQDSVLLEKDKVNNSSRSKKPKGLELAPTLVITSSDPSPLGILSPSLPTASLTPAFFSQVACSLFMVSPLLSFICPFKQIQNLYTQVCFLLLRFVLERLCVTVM
The gist of the method:
as §1

The target in a further assay is T11, ERF (Homo sapiens, UniProt P50548 1-548).
T11 sequence: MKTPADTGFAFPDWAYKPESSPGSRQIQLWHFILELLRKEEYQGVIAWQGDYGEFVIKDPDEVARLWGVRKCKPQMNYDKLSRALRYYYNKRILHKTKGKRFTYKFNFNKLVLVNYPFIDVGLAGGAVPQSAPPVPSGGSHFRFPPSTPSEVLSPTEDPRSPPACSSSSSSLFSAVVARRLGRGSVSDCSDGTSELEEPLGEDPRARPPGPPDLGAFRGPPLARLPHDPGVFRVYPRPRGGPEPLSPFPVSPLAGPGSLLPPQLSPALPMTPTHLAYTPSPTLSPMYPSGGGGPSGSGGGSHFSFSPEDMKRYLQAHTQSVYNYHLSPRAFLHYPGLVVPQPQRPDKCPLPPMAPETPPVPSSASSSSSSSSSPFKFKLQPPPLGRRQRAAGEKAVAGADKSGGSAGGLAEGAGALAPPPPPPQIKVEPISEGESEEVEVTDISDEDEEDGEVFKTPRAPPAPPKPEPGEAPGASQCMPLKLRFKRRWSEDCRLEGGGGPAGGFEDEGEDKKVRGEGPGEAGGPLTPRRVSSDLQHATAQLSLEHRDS
The gist of the method: as §1

The next assay addresses T12, ETV3 (Homo sapiens, UniProt P41162-2 1-143).
T12 sequence: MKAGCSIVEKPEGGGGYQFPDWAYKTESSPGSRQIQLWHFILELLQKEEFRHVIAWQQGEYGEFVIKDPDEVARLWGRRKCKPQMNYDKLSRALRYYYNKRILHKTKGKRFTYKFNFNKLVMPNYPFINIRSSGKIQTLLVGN
The gist of the method:
as §1

ELF1, sequence (P32519 whole entry): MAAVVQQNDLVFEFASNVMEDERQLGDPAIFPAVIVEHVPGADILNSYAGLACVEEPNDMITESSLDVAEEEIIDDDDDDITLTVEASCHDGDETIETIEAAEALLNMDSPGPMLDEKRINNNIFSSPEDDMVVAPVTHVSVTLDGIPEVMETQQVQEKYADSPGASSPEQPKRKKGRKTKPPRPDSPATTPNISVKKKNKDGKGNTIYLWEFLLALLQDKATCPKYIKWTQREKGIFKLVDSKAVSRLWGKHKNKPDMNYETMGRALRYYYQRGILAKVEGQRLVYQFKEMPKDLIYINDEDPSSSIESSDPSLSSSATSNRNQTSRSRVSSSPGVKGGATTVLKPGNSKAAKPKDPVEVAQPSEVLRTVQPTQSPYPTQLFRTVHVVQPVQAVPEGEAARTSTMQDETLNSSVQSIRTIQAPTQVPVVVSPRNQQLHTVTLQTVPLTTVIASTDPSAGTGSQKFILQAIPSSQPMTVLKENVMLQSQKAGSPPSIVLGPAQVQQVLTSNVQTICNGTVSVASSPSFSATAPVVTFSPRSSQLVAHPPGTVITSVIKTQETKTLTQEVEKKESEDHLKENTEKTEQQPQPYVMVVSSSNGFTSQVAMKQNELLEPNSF
ELF4, sequence (Q99607 whole entry): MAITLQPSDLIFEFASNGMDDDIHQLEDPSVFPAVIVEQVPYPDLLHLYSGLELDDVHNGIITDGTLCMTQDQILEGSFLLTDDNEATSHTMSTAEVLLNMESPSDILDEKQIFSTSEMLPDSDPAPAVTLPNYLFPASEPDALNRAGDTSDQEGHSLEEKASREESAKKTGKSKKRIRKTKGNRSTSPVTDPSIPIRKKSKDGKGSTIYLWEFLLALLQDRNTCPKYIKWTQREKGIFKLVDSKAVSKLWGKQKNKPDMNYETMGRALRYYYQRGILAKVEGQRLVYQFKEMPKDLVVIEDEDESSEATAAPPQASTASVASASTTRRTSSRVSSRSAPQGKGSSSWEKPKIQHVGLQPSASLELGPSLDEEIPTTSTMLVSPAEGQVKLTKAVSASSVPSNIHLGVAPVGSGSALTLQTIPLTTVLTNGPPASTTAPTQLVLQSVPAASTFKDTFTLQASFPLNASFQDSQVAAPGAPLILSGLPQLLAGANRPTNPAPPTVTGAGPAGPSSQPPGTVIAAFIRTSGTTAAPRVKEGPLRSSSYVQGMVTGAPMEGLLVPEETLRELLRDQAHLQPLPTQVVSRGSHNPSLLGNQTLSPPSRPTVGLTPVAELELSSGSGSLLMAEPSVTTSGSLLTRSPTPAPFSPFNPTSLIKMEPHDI

Turning to TCGTTA, the binding signal was 1 fold enrichment (6-mer frequency, TF over GST control) with FLI1; 1.02 fold enrichment (6-mer frequency, TF over GST control) in the assay with SPIC; 1.08 fold enrichment (6-mer frequency, TF over GST control) with ETV2; 1.01 fold enrichment (6-mer frequency, TF over GST control) in the assay with ETV3L; 1.06 fold enrichment (6-mer frequency, TF over GST control) in the assay with ETV7.

Consider GCCGCA, for which the binding signal with FLI1 was 1.01 fold enrichment (6-mer frequency, TF over GST control); with ELK1, 1.03 fold enrichment (6-mer frequency, TF over GST control); in the assay with GABPA it was 1.02 fold enrichment (6-mer frequency, TF over GST control); with ELF1, 1.04 fold enrichment (6-mer frequency, TF over GST control); with EHF, 1.04 fold enrichment (6-mer frequency, TF over GST control); in the assay with ELK3 it was 1.04 fold enrichment (6-mer frequency, TF over GST control). For the same sequence, the binding signal is 1.04 fold enrichment (6-mer frequency, TF over GST control) in the assay with ELF4; 1.04 fold enrichment (6-mer frequency, TF over GST control) with ELK4; 1.07 fold enrichment (6-mer frequency, TF over GST control) with ERF; 1.04 fold enrichment (6-mer frequency, TF over GST control) with ETV3L; 1 fold enrichment (6-mer frequency, TF over GST control) with ETV3.
